Source: the supplement of paper PMC8975748
Where a name gives a salt, the structure may show the parent alone. ± gives the standard deviation of the averaged measurements.

Experiments:
[1] = tested on: Saccharomyces cerevisiae BY4741 SeMeCo community; assay: mean cell size (pixel area) (pixels); higher = larger cells; details: 10 µM; 24 h; SM minimal medium
In short: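 Mean cell pixel area per well was determined by automated confocal microscopy with Harmony analysis of paraformaldehyde-fixed cells. The cells, a Saccharomyces cerevisiae BY4741 community of four plasmids that each complement one auxotrophy and carry a fluorescent marker, were incubated for 24 h with drug at a final 10 µM in SM medium in 384-well plates. Numbers are averaged over 3 replicates. Same SeMeCo high-content imaging drug screen: Selleck FDA-approved drugs at 10 µM, 24 h in SM medium, 384-well plates, 3 replicates.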

[2] = tested on: Saccharomyces cerevisiae BY4741 SeMeCo community; assay: z-score of prototroph abundance vs DMSO median; higher = larger share of this subpopulation than in DMSO controls; details: 10 µM; 24 h; SM minimal medium; subpopulation (auxotrophy): Prototroph
In short: (§1)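 Scoring was based on each subpopulation's abundance, expressed as a z-score against the vehicle-well median. A Saccharomyces cerevisiae BY4741 community with four plasmids, each restoring one auxotrophy and encoding a distinct fluorescent protein, was pre-grown overnight to OD600 1.0, diluted to 0.3, and added at 70 µl to 384-well plates acoustically predosed with library drugs (10 µM final). It then grew 24 h in minimal SM medium before paraformaldehyde fixation and automated confocal microscopy, with single-auxotroph fluorescent strains setting thresholds and autofluorescence correction.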

[3] = tested on: Saccharomyces cerevisiae BY4741 SeMeCo community; assay: z-score of subpopulation abundance vs DMSO median, subpopulation auxotrophic for M; higher = larger share of this subpopulation than in DMSO controls; details: 10 µM; 24 h; SM minimal medium; subpopulation (auxotrophy): M
In short: as §1

[4] = tested on: Saccharomyces cerevisiae BY4741 SeMeCo community; assay: z-score of subpopulation abundance vs DMSO median, subpopulation auxotrophic for L; higher = larger share of this subpopulation than in DMSO controls; details: 10 µM; 24 h; SM minimal medium; subpopulation (auxotrophy): L
In short: as §1

[5] = tested on: Saccharomyces cerevisiae BY4741 SeMeCo community; assay: z-score of subpopulation abundance vs DMSO median, subpopulation auxotrophic for U; higher = larger share of this subpopulation than in DMSO controls; details: 10 µM; 24 h; SM minimal medium; subpopulation (auxotrophy): U
In short: as §1

[6] = tested on: Saccharomyces cerevisiae BY4741 SeMeCo community; assay: z-score of subpopulation abundance vs DMSO median, subpopulation auxotrophic for H; higher = larger share of this subpopulation than in DMSO controls; details: 10 µM; 24 h; SM minimal medium; subpopulation (auxotrophy): H
In short: as §1

[7] = tested on: Saccharomyces cerevisiae BY4741 SeMeCo community; assay: z-score of subpopulation abundance vs DMSO median, subpopulation auxotrophic for LU; higher = larger share of this subpopulation than in DMSO controls; details: 10 µM; 24 h; SM minimal medium; subpopulation (auxotrophy): LU
In short: as §1

[8] = tested on: Saccharomyces cerevisiae BY4741 SeMeCo community; assay: z-score of subpopulation abundance vs DMSO median, subpopulation auxotrophic for LM; higher = larger share of this subpopulation than in DMSO controls; details: 10 µM; 24 h; SM minimal medium; subpopulation (auxotrophy): LM
In short: as §1

[9] = tested on: Saccharomyces cerevisiae BY4741 SeMeCo community; assay: z-score of subpopulation abundance vs DMSO median, subpopulation auxotrophic for HM; higher = larger share of this subpopulation than in DMSO controls; details: 10 µM; 24 h; SM minimal medium; subpopulation (auxotrophy): HM
In short: as §1

[10] = tested on: Saccharomyces cerevisiae BY4741 SeMeCo community; assay: z-score of subpopulation abundance vs DMSO median, subpopulation auxotrophic for HU; higher = larger share of this subpopulation than in DMSO controls; details: 10 µM; 24 h; SM minimal medium; subpopulation (auxotrophy): HU
In short: as §1

[11] = tested on: Saccharomyces cerevisiae BY4741 SeMeCo community; assay: z-score of subpopulation abundance vs DMSO median, subpopulation auxotrophic for UM; higher = larger share of this subpopulation than in DMSO controls; details: 10 µM; 24 h; SM minimal medium; subpopulation (auxotrophy): UM
In short: as §1

[12] = tested on: Saccharomyces cerevisiae BY4741 SeMeCo community; assay: z-score of subpopulation abundance vs DMSO median, subpopulation auxotrophic for HL; higher = larger share of this subpopulation than in DMSO controls; details: 10 µM; 24 h; SM minimal medium; subpopulation (auxotrophy): HL
In short: as §1

[13] = tested on: Saccharomyces cerevisiae BY4741 SeMeCo community; assay: z-score of subpopulation abundance vs DMSO median, subpopulation auxotrophic for HLU; higher = larger share of this subpopulation than in DMSO controls; details: 10 µM; 24 h; SM minimal medium; subpopulation (auxotrophy): HLU
In short: as §1

[14] = tested on: Saccharomyces cerevisiae BY4741 SeMeCo community; assay: z-score of subpopulation abundance vs DMSO median, subpopulation auxotrophic for HLM; higher = larger share of this subpopulation than in DMSO controls; details: 10 µM; 24 h; SM minimal medium; subpopulation (auxotrophy): HLM
In short: as §1

[15] = tested on: Saccharomyces cerevisiae BY4741 SeMeCo community; assay: z-score of subpopulation abundance vs DMSO median, subpopulation auxotrophic for HUM; higher = larger share of this subpopulation than in DMSO controls; details: 10 µM; 24 h; SM minimal medium; subpopulation (auxotrophy): HUM
In short: as §1

[16] = tested on: Saccharomyces cerevisiae BY4741 SeMeCo community; assay: z-score of subpopulation abundance vs DMSO median, subpopulation auxotrophic for LUM; higher = larger share of this subpopulation than in DMSO controls; details: 10 µM; 24 h; SM minimal medium; subpopulation (auxotrophy): LUM
In short: as §1

[17] = tested on: Saccharomyces cerevisiae BY4741 SeMeCo community; assay: z-score of subpopulation abundance vs DMSO median, subpopulation auxotrophic for HLUM; higher = larger share of this subpopulation than in DMSO controls; details: 10 µM; 24 h; SM minimal medium; subpopulation (auxotrophy): HLUM
In short: as §1

SMILES | mean cell size [1] | z-score of prototroph abundance [2] | z-score of subpopulation abundance [3] | z-score of subpopulation abundance [4] | z-score of subpopulation abundance [5] | z-score of subpopulation abundance [6] | z-score of subpopulation abundance [7] | z-score of subpopulation abundance [8] | z-score of subpopulation abundance [9] | z-score of subpopulation abundance [10] | z-score of subpopulation abundance [11] | z-score of subpopulation abundance [12] | z-score of subpopulation abundance [13] | z-score of subpopulation abundance [14] | z-score of subpopulation abundance [15] | z-score of subpopulation abundance [16] | z-score of subpopulation abundance [17]
O=C1c2c(O)ccc(O)c2C(=O)c2c(NCCNCCO)ccc(NCCNCCO)c21 [Mitoxantrone 2HCl] | 12.9 ± 0.15 | -2.59 | -14 | 5.53 | -1.69 | 21.2 | 3.06 | -5.45 | -7.73 | 26.5 | -8.31 | 20.9 | 54.8 | -2.5 | -6.42 | -5.01 | -2.13
O=C1Cc2cc(CCN3CCN(c4nsc5ccccc45)CC3)c(Cl)cc2N1 [Ziprasidone HCl] | 12.2 ± 0.18 | -0.07 | 0 | 1.56 | -0.99 | 0.97 | -0.33 | 1.54 | 0.58 | -0.4 | -0.51 | 1.22 | 0.15 | 1.1 | 0.81 | 0.56 | 0.44
CC1(C)S[C@@H]2[C@H](NC(=O)[C@H](N)c3ccccc3)C(=O)N2[C@H]1C(=O)OCOC(=O)[C@@H]1N2C(=O)C[C@H]2S(=O)(=O)C1(C)C [Sultamicillin Tosylate] | 12.28 ± 0.1 | -0.54 | 0.72 | -0.36 | 0.67 | -0.32 | -0.03 | -0.09 | 0.76 | 0.19 | 0.25 | 0.21 | -0.45 | -0.09 | 0.26 | -0.41 | -0.64
COC(=O)C1=C(C)NC(C)=C(C(=O)OCCN(C)Cc2ccccc2)C1c1cccc([N+](=O)[O-])c1 (configuration not stated) [Nicardipine HCl] | 12.4 ± 0.28 | -0.59 | 1.01 | 0.97 | -0.42 | 0.19 | 0.72 | 1.01 | 0.65 | 0 | 0.26 | -0.11 | 0.11 | -0.22 | 0.62 | -0.01 | -0.44
O=C1OC(CN2CCOCC2)CN1/N=C/c1ccc([N+](=O)[O-])o1 (configuration not stated) [Furaltadone HCl] | 12.75 ± 0.12 | 0.34 | 0.83 | -0.94 | 0.25 | -0.56 | -0.14 | -0.57 | 0.11 | -0.63 |  | -0.67 | -0.79 | -0.4 | -0.1 | -0.33 | -0.39
CN[C@H](CC(C)C)C(=O)N[C@H]1C(=O)N[C@@H](CC(N)=O)C(=O)N[C@H]2C(=O)N[C@H]3C(=O)N[C@H](C(=O)N[C@H](C(=O)O)c4cc(O)cc(O)c4-c4cc3ccc4O)[C@H](O)c3ccc(c(Cl)c3)Oc3cc2cc(c3O[C@@H]2O[C@H](CO)[C@@H](O)[C@H](O)[C@H]2O[C@H]2C[C@](C)(N)[C@H](O)[C@H](C)O2)Oc2ccc(cc2Cl)[C@H]1O [Vancomycin HCl] | 12.1 ± 0.11 | 0 | 0.48 | -0.67 | -0.35 | -0.1 | 0.18 | 0.26 | 0.33 | 0.05 | 0.58 | -0.36 | -0.51 | 0.73 | 0.51 | -0.38 | -0.53
Cc1ccccc1C(OCCN(C)C)c1ccccc1 (configuration not stated) [Orphenadrine Citrate] | 12.2 ± 0.14 | 0.04 | -0.02 | -0.09 | 0.9 | -0.33 | 0.36 | -0.43 | -0.64 | 0.14 | 0.14 | -1.07 | 0.33 | -0.97 | -0.13 | 0.36 | -0.1
c1cnc(N2CCN(Cc3ccc4c(c3)OCO4)CC2)nc1 [Piribedil] | 12.6 ± 0.18 | -0.35 | 0.35 | 0.51 | 0.44 | 0.27 | 0.48 | 0.32 | 0.27 | -0.25 | -0.82 | 0.51 | 0.22 | 1.03 | -0.11 | 0.73 | -0.28
CN1CCC[C@@H]1Cc1c[nH]c2ccc(CCS(=O)(=O)c3ccccc3)cc12 [Eletriptan HBr] | 12.5 ± 0.44 | 0.55 | 0.9 | 0.61 | -0.94 |  | -1.12 | 0.75 | 0.08 | -1.27 |  | -0.15 | -0.54 | -0.5 | -0.47 | -1.48 | -0.74
OCCOCCN1CCN(C2=Nc3ccccc3Sc3ccccc32)CC1 [Quetiapine Fumarate] | 12.42 ± 0.12 | -0.49 | 0.24 | 0.37 | -0.17 | -0.24 | -0.19 | 0.32 | 0.13 | -0.61 | 0.49 | -0.06 | 0.76 | 0.55 | 0.19 | 0.86 | 0.41
C1CCN2C[C@@H]3C[C@@H](CN4CCCC[C@@H]34)[C@H]2C1 [(-)-Sparteine Sulfate] | 12.2 ± 0.3 | 0.31 | -0.03 | -0.01 | -0.7 | 1.38 | -0.85 | -0.13 | 0.08 | -0.03 | 0.01 |  | -0.52 | -0.86 | 0.1 | -0.1 | -0.92
CCN(CC)CCOCCOC(=O)C1(c2ccccc2)CCCC1 [Pentoxyverine Citrate] | 12.5 ± 0.13 | 0.37 | -0.67 | -0.03 | 0.17 | -0.71 | 0.06 | -0.24 | -0.96 | -0.94 | -0.39 |  | -0.39 | -0.05 | -1.14 | -0.26 | -0.26
CN[C@@H]1[C@H](O[C@H]2[C@H](O[C@H]3[C@H](O)[C@@H](O)[C@H](NC(=N)N)[C@@H](O)[C@@H]3NC(=N)N)O[C@@H](C)[C@]2(O)CO)O[C@@H](CO)[C@H](O)[C@H]1O [Dihydrostreptomycin sulfate] | 12.2 ± 0.26 | 0.5 | -0.56 | 0.01 | 0.78 | -0.62 | -0.74 | -0.32 | -0.91 | -0.87 | -0.47 |  | -1 | 0.47 | -0.82 | -0.71 | 0.3
CC[C@H]1OC(=O)[C@H](C)[C@@H](O[C@H]2C[C@@](C)(OC)[C@@H](O)[C@H](C)O2)[C@H](C)[C@@H](O[C@@H]2O[C@H](C)C[C@H](N(C)C)[C@H]2O)[C@](C)(O)C[C@@H](C)CN[C@H](C)[C@@H](O)[C@]1(C)O [Azathramycin] | 12.5 ± 0.16 | 0.12 | 0 | -0.61 | 0.07 | 0.33 | -0.39 | -0.14 | 0.1 | -0.16 | 0.42 | -0.33 | -1.12 | -0.79 | 0.01 | -0.37 | -0.5
